“And” between values parts separate entries of the source, which are not always exact repeats. Equal values may be shown once. The source made the active and inactive calls. Unless noted, the rule behind the calls is not given here.

Experiment [1] can be described thus: glutamate transport activators, MN-1 cells, MN-1 cell line (AID 1612).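 Note: tested at 1 µM final; 0% = mean of DMSO vehicle wells on each plate; positive means more glutamate uptake than control and negative means less.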 Conditions: MN-1 motor neuron cells, stronger effect = higher value.
A short description of experiment [2]: GFP-Q80 aggregate reduction, neuronal-like cells, cell-based, NGF-treated PC12, GFPQ80 (AID 1614).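 Note: lower means fewer inclusions and 0 means no inclusions at all.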 Conditions: PC12 NGF-treated GFP-polyQ80 inclusion reduction.
The nature of experiment [3]: 75Q-TubH aggregate inhibition, S. cerevisiae, yeast (AID 1616). Conditions: S. cerevisiae 75Q-TubH polyglutamine aggregation suppression; stronger effect = higher value.
Experiment [4] can be described thus: compounds altering circadian rhythm period length – cell-based, LOPAC library, luminescence reporter (AID 2774).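 Note: values are relative to mean of DMSO wells on each plate.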 The note with it: circadian reporter cells, at 7 µM, actives lie on both sides.
Experiment [5] in a line: compounds altering viability of human ES cells (AID 493140).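 Note: cells exposed to compounds for four days before counting.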 Conditions: human embryonic stem cell survival screen; stronger effect = higher value.
In experiment [6] the test system is Hepatitis C virus NS3 helicase. The experiment can be described thus: blockers of NS3h binding to ssDNA – biochemical, fluorescence polarization, LOPAC1280 library, primary screen (AID 687035; in the data active = inhibition above about 37%). Conditions: Purified HCV NS3 helicase, Cy5-dT15 ssDNA binding fluorescence polarization; stronger effect = higher value; concentration not given here. In general terms: Polarisation of emitted light reports the rotation of a fluorescent probe.

Experiment [7] is described as follows: compounds altering Cy5-DNA-NS3h complex signal – biochemical, LOPAC1280, artefact control for HCV NS3 helicase inhibitor project (AID 687037). Conditions: Cy5-DNA-NS3h complex fluorescence interference counterscreen. A general note: Counterscreens check selectivity or assay interference.
Experiment [8] in a line: Wnt pathway potentiators raising nuclear beta-catenin – imaging, WNT3A-conditioned medium, mouse C2C12, NPC library, primary screen (AID 1117326; in the data active = nuclear beta-catenin stimulation mostly above about 4.2%, no sharp cut-off; inactive = mostly below about 10%). The note with it: stronger effect = higher value.
The nature of experiment [9]: P. berghei load reduction in hepatocytes – cell-based, HepG2, luciferase luminescence, HepG2 viability, primary screen (AID 624349; in the data active = parasite load remaining mostly below about 12%, no sharp cut-off; inactive = mostly above about 10%;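 note: 100% = mean of DMSO negative control wells on the same plate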). The note with it: P. berghei liver stage in HepG2, luciferase luminescence, concentration not given here; parasite load remaining: stronger effect = lower value; viability: measured here: HepG2 viability without parasites.
Experiment [10] has as its system Hepatitis C virus NS3 helicase. The experiment in a line: blockers of NS3h binding to DNA – biochemical, fluorescence polarization, NIH Clinical Collection, primary screen (AID 743270). The note with it: NS3 helicase binding to Cy5-dT15 DNA, stronger effect = higher value, concentration not given here.
The target in experiment [11] is Single-stranded DNA-binding protein (Escherichia coli (strain K12)) (UniProt P0AGE0). The experiment can be described thus: SSB-ssDNA binding inhibitors – biochemical, fluorescence polarization, NIH Clinical Collection, counter-screen for HCV NS3 helicase inhibitor project (AID 743271; in the data active = inhibition above about 28%). The note with it: E. coli SSB-DNA binding, stronger effect = higher value, concentration not given here.

Experiment [12] in a line: compounds distorting NS3 helicase fluorescence signal – biochemical, NIH Clinical Collection, artefact control for HCV NS3 helicase inhibitor project (AID 743272).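 Note: HCV NS3 helicase with a Cy5 labelled single stranded DNA probe.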 Conditions: fluorescence interference counterscreen, HCV NS3 helicase assay; stronger effect = lower value.

Turning to `C[C@](N)(Cc1ccc(O)c(O)c1)C(=O)O`, the glutamate uptake change in experiment [1] turned out to be 33%. Moreover, the inclusion score in experiment [2] is 2. The aggregation suppression score in experiment [3] amounted to 1.39. For the same molecule, the period change in [4] is -0.07 h (inactive). For the same molecule, the survival in experiment [5] is 3.58 (inactive). In addition, in [6], the inhibition – broadly, the change of the read-out against control, counted positive when it falls – is -3% (inactive). In addition, the fluorescence ratio (interference) in [7] is 1 (inactive). For the same molecule, the nuclear beta-catenin stimulation was 2.9% (inactive) in experiment [8] (at 10 µM) and 1.2% in experiment [8] (stimulation, at 2 µM).
On to `CC(=O)N[C@@H](CS)C(=O)O`, for which the glutamate uptake change in [1] is -3.8%. Further, the inclusion score in experiment [2] was determined as 2. Further, the aggregation suppression score in [3] was 1.2. Further, the period change in [4] was 0.1 h (inactive). In experiment [9], the parasite load remaining is 106% (inactive) and 79.1% (inactive); the viability (in general, a read-out of living cells in per cent, often relative to untreated cells) was 72.7% and 91.5%. Further, in [6], the inhibition was 0% (inactive). The fluorescence ratio (interference) in experiment [7] is 0.9 (inactive). Also, the nuclear beta-catenin stimulation in [8] (at 10 µM) was 2.6% (inactive). Besides, the nuclear beta-catenin stimulation in experiment [8] (stimulation, at 2 µM) was -1.4%.
Regarding `O=C1NCC2(CCN(CCc3ccccc3)CC2)O1`, the glutamate uptake change in [1] is -8.17%. This molecule had an inclusion score in experiment [2] of 2. In addition, the aggregation suppression score in experiment [3] was 1.64. Moreover, the period change in experiment [4] is 0 h (inactive). The survival in experiment [5] is 18.8 (inactive). Also, in [6], the inhibition was -3% (inactive). The fluorescence ratio (interference) in [7] is 1 (inactive). Further, the nuclear beta-catenin stimulation in [8] (at 10 µM) was 0.4% (inactive); in [8] (stimulation, at 2 µM), 1.5%.
Turning to `CCn1cc(C(=O)O)c(=O)c2cc3c(cc21)OCO3`, the glutamate uptake change in experiment [1] is 5.71%. In addition, the inclusion score in experiment [2] worked out at 2. This molecule also showed an aggregation suppression score in experiment [3] of 1.09. Further, the period change in experiment [4] is 0.16 h (inactive). Also, the survival in experiment [5] is 33.2 (inactive). Besides, the inhibition in experiment [6] is -1% (inactive). Moreover, in [7], the fluorescence ratio (interference) was 1 (inactive). Further, the nuclear beta-catenin stimulation was 0.2% (inactive) in [8] (at 10 µM) and 0.8% in experiment [8] (stimulation, at 2 µM).
Consider `CCCN(CCC)C(=O)C(CCC(=O)O)NC(=O)c1ccccc1` (stereo not given), for which the glutamate uptake change in experiment [1] amounted to 11.9%. The inclusion score in experiment [2] was 1. In [3], this molecule displayed an aggregation suppression score of 1.2. For the same molecule, in experiment [4], the period change is 0.02 h (inactive). In addition, the survival in experiment [5] was 19.6 (inactive). The inhibition in [6] is -4% (inactive). Also, the fluorescence ratio (interference) in experiment [7] is 0.9 (inactive). The nuclear beta-catenin stimulation in experiment [8] (at 10 µM) was -0.6% (inactive); in experiment [8] (stimulation, at 2 µM) it was 0.3%.
As for `CN(C)CCC(c1ccccc1)c1ccccn1` (stereo not given), the glutamate uptake change in experiment [1] was found to be 24.1%. The same molecule gave an inclusion score in experiment [2] of 2. Further, in experiment [3], the aggregation suppression score stood at 1.23. Moreover, the period change in experiment [4] is -0.08 h (inactive). Moreover, the survival in [5] is 15 (inactive). For the same molecule, in [6], the inhibition was -1% (inactive). For the same molecule, in experiment [7], the fluorescence ratio (interference) is 0.9 (inactive). The nuclear beta-catenin stimulation was 0.4% (inactive) in [8] (at 10 µM) and 1.1% in experiment [8] (stimulation, at 2 µM).
In the case of `O=C1CC2(CCCC2)CC(=O)N1CCCCN1CCN(c2ncccn2)CC1`, the glutamate uptake change in [1] is 15.2%. Besides, the inclusion score in [2] amounted to 2. This molecule also returned an aggregation suppression score in [3] of 1.24. Moreover, the period change in [4] is -0.08 h (inactive). In addition, the survival in experiment [5] is 4 (inactive). Also, the figures for the inhibition in experiment [6], in experiment [10] and in experiment [11] were 0% (inactive), -6.82% (inactive) and 1.05% (inactive), respectively. In addition, in experiment [7], the fluorescence ratio (interference) was 1 (inactive). Further, the fluorescence ratio in [12] is 1.03 (inactive). Besides, the nuclear beta-catenin stimulation was 0.7% (inactive) in experiment [8] (at 10 µM) and 2.6% in experiment [8] (stimulation, at 2 µM).
For the molecule `C[N+](C)(C)CCCCCC[N+](C)(C)C`, in experiment [1], the glutamate uptake change was 11.7%. This molecule also gave an inclusion score in [2] of 2. Further, the aggregation suppression score in experiment [3] worked out at 1.28. In [4], the period change is -0.005 hour (inactive) and -0.2 hour (inactive). For the same molecule, the survival in experiment [5] was 12.8 (inactive). In experiment [9], the parasite load remaining is 28% (inactive) and 143% (inactive) and 127% (inactive); the viability was 48% and 87.6% and 90.7%. In experiment [6], the inhibition was 0% (inactive) and -2% (inactive). In experiment [7], the fluorescence ratio (interference) was 1 (inactive). Further, the nuclear beta-catenin stimulation in experiment [8] (at 10 µM) is -0.3% (inactive). In [8] (stimulation, at 2 µM), the nuclear beta-catenin stimulation is -1.6%.
`N[C@@H](Cc1ccc(O)c(O)c1)C(=O)O`: the glutamate uptake change in experiment [1] is -2.7%. The same molecule gave an inclusion score in experiment [2] of 2. For the same molecule, in experiment [3], the aggregation suppression score came to 1.67. In addition, the period change in [4] was 0.105 h (inactive). For the same molecule, the survival in [5] is 9.67 (inactive). The inhibition in [6] is 1% (inactive). Besides, the fluorescence ratio (interference) in experiment [7] was 1 (inactive). Further, the nuclear beta-catenin stimulation in experiment [8] (at 10 µM) was 1% (inactive); in experiment [8] (stimulation, at 2 µM) it was -0.9%.
Turning to `CCCCNc1ccc(C(=O)OCCN(C)C)cc1`, the glutamate uptake change in experiment [1] came out at 5.32%. The molecule further returned an inclusion score in experiment [2] of 2. Also, the aggregation suppression score in experiment [3] amounted to 1.05. Moreover, in experiment [4], the period change was 0.035 h (inactive). In [5], the survival is 12.4 (inactive). Also, the inhibition in [6] is -2% (inactive). In [7], the fluorescence ratio (interference) is 0.9 (inactive). The nuclear beta-catenin stimulation in experiment [8] (at 10 µM) was 9.2% (inactive); in [8] (stimulation, at 2 µM), 3.3%.
For `COCCc1ccc(OCC(O)CNC(C)C)cc1` (stereo not given), the glutamate uptake change in experiment [1] was -0.51%. Also, the inclusion score in experiment [2] was 2. The molecule also yielded an aggregation suppression score in [3] of 0.579. Also, the period change in experiment [4] is 0.045 h (inactive). The survival in experiment [5] was 15.4 (inactive). In addition, the inhibition in experiment [6] is 1% (inactive). The fluorescence ratio (interference) in experiment [7] is 1 (inactive). Besides, the nuclear beta-catenin stimulation is 0.8% (inactive) in experiment [8] (at 10 µM) and 1.6% in experiment [8] (stimulation, at 2 µM).
Consider `CC(=O)Oc1ccccc1C(=O)O`, for which, in [1], the glutamate uptake change amounted to 9.8%. The same molecule returned an inclusion score in experiment [2] of 2. The same molecule returned an aggregation suppression score in experiment [3] of 1.28. The period change in experiment [4] was -0.135 h (inactive). In experiment [9], the parasite load remaining was 80.4% (inactive) and 75.4% (inactive) and 33.3% (inactive); the viability was 71.3% and 95.3% and 127%. Moreover, the inhibition in [6] was -3% (inactive). Besides, the fluorescence ratio (interference) in [7] is 1 (inactive). Moreover, the nuclear beta-catenin stimulation in experiment [8] (at 10 µM) is -0.3% (inactive). The nuclear beta-catenin stimulation in [8] (stimulation, at 2 µM) came to 0.2%.

The record behind these values is PubChem BioAssay.
